FMDV antiviral = Primary qHTS Assay for Foot and Mouth Disease Virus Antivirals against NCGC Sytravon and CBC Compound Libraries: Firefly Luciferase Signal | actives 0.23% (n = 120,000) | AID 1745856, 2022 | Potency, µM (doses to about 57.5 µM), for the others: at the top dose activity change, negative = inhibition, hits mostly inhibitors | FMDV antiviral cell assay, firefly luciferase signal; note: nearly all actives have a fitted effect of over 60% in size
FMDV Renilla = Primary qHTS Assay for Foot and Mouth Disease Virus Antivirals against NCGC Sytravon and CBC Compound Libraries: Renilla Luciferase Signal; FMDV replicon cells, Renilla luciferase signal; Potency, µM (titrated, usually from 57.5 µM), inactives show at the top dose activity change, negative = inhibition, hits mostly inhibitors; AID 1745857, 2022; actives 0.32% (n = 120,000); note: nearly all actives have a fitted effect of over 55% in size
Active calls of the source: *; [ ] = dose if it differs, or a comment. The list is not random: actives were taken first. Their share in the collection is about 0.45%. Calls come from the whole dose curve. % is set by controls: 0 for no effect and ±100 for the full control effect; potency is the fitted concentration of half-maximal effect.

Screening CN(C)CCCNC(=O)c1cc(-c2ccc(-c3ccccc3)cc2)nc2ccccc12 returned FMDV antiviral 99.3% and FMDV Renilla 8.91µM*.
`Cc1cccc(C)c1NC(=O)c1ccc2ncsc2c1` gave FMDV antiviral 22.4µM* and FMDV Renilla 4.6%.
`CC(O)CNS(=O)(=O)c1ccc(C(C)(C)C)cc1` (stereo not drawn) gave FMDV antiviral 23.5% and FMDV Renilla 0.0%.
For CC1CCCCC1NC(=S)NN (stereo not drawn) the results were FMDV antiviral 0.0% and FMDV Renilla 24.5%.
For O=[N+]([O-])c1ccc(N/N=C/c2c[nH]c3ccccc23)c(S(=O)(=O)Nc2ccccc2Cl)c1 the results were FMDV antiviral -18.1% and FMDV Renilla 68.2%.
Screening COc1ccc(NC(=O)Cn2c(=O)oc3cc(S(=O)(=O)N4CCC(C)CC4)ccc32)c(OC)c1 returned FMDV antiviral inconclusive and FMDV Renilla 10µM*.
For N#CC1=C(SCc2ccc(Cl)cc2)NC(=O)C(C#N)C12CCCC2 (stereo not drawn) the results were FMDV antiviral inconclusive and FMDV Renilla 10µM*.
COC(=O)c1ccc(Oc2c(C)oc3cc(OCc4ccc(F)cc4)ccc3c2=O)cc1 was read as FMDV antiviral 4.4% and FMDV Renilla -4.0%.
CCCOc1ccccc1C(=O)N(Cc1ccc(C(C)C)cc1)C1CCS(=O)(=O)C1 (stereo not drawn) was read as FMDV antiviral -9.5% and FMDV Renilla 5.4%.
CCc1ccc(C(=O)C(C)Sc2nc(CN3CCOCC3)nc3ccccc23)cc1 (stereo not drawn) was read as FMDV antiviral -23.5% and FMDV Renilla -20.1%.
Cc1ccc(NC(=O)CCc2ncc(-c3ccccc3F)o2)c(Cl)c1 was read as FMDV antiviral 12.2% and FMDV Renilla 2.2%.
`CCN(CC)S(=O)(=O)c1cc(-c2onc(C)c2C)ccc1OC` gave FMDV antiviral -8.9% and FMDV Renilla 101.0%.
For CNc1nc2c(c(=O)n(C)c(=O)n2C)n1CC(O)COc1ccc(C)cc1 (stereo not drawn) the results were FMDV antiviral inconclusive and FMDV Renilla 11.2µM*.
`CC(C)Cn1nnnc1SCCS(=O)(=O)c1cc(Cl)ccc1Cl` gave FMDV antiviral -19.7% and FMDV Renilla -9.0%.
Cc1oc(-c2cccs2)nc1C(=O)NCCN1CCOCC1 was read as FMDV antiviral 9.1% and FMDV Renilla -3.4%.
For Cn1nc(CC(=O)NCc2ccc(F)cc2)c2ccccc2c1=O the results were FMDV antiviral -29.3% and FMDV Renilla inconclusive.
Screening Cc1ccccc1-n1ncc2c1ncn1nc(-c3cccs3)nc21 returned FMDV antiviral 179.4% and FMDV Renilla 0.4%.
For CC(=O)c1c(C)[nH]c(C(=O)C(C)OC(=O)c2cc(Cl)ccc2F)c1C (stereo not drawn) the results were FMDV antiviral 19.5% and FMDV Renilla 15.9%.
`CCC(C)NC(=O)N(C)C1CCN(c2ccc(Cl)cc2)CC1` (stereo not drawn) gave FMDV antiviral inconclusive and FMDV Renilla 12.6µM*.
For C=CCNC(c1ccccc1)c1ccccc1 the results were FMDV antiviral -0.2% and FMDV Renilla -9.7%[1.06 µM].
For CC(C)Oc1cccc(Cn2cnc3c2c(=O)n(C)c(=O)n3C)c1 the results were FMDV antiviral 3.55µM* and FMDV Renilla 3.55µM*.
`O=C(NC1CCC(c2ccccc2)CC1)c1cccc2ncccc12` (stereo not drawn) gave FMDV antiviral -4.4% and FMDV Renilla -5.2%.
`CC(C)(C#N)/[N+]([O-])=C/c1ccc(Cl)cc1Cl` gave FMDV antiviral 1.8% and FMDV Renilla 8.0%.
`CC(=O)c1c(C)[nH]c(C(=O)C(C)N(C)Cc2cccc(F)c2)c1C` (stereo not drawn) gave FMDV antiviral inconclusive and FMDV Renilla 3.98µM*.
NC(=O)CN1CCC(NC(=O)c2ccc(F)cc2)CC1 was read as FMDV antiviral 8.6% and FMDV Renilla 0.9%.
Screening CN(C)c1ccc(CNC(=O)Cn2c(=O)oc3cc(S(=O)(=O)N4CCCCCC4)ccc32)cc1 returned FMDV antiviral inconclusive and FMDV Renilla 20µM*.
Cc1ccc(NC(=O)Cc2ccc(-n3c(C)nc4cccnc43)cc2)c(Cl)c1 was read as FMDV antiviral 14.1µM* and FMDV Renilla 10µM*.
Screening Cn1c(=O)c2c(nc(NCCCCO)n2Cc2ccccc2Cl)n(C)c1=O returned FMDV antiviral -6.4% and FMDV Renilla -8.9%.
Screening N#CCOc1ccc2ccccc2c1 returned FMDV antiviral 12.6µM* and FMDV Renilla 1.4%.
For O=S(=O)(Nc1nc2ccccc2nc1Nc1ccc(F)cc1)c1cccc(Cl)c1 the results were FMDV antiviral 6.31µM* and FMDV Renilla inconclusive.
Screening CCc1c(C)sc(NC(=O)C(CC)c2ccccc2)c1C#N (stereo not drawn) returned FMDV antiviral -5.8% and FMDV Renilla -2.2%.
For O=C(CCc1nnc(C(=O)Nc2cccc(Cl)c2)s1)NCc1ccccn1 the results were FMDV antiviral 19.2% and FMDV Renilla -2.6%.
Screening COC(=O)c1cc(S(=O)(=O)Nc2ccc(C)cc2Cl)c[nH]1 returned FMDV antiviral -5.4% and FMDV Renilla 47.7%.

Screening results from PubChem BioAssay.
